Data: PubChem BioAssay AID1850 (Southern Research Specialized Biocontainment Screening …, 2009)
Among all 310,000 compounds or so, about 1,000 (0.32%) were called active. No rule for the calls is given here. Only a sample is shown. Measured potencies and affinities stand elsewhere.

Assay: PhoP regulon inhibitors, Salmonella typhi PhoP promoter GFP reporter, confirmatory (AID 1850);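 also: 0% = induced wells with vehicle and 100% = uninduced wells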
Conditions: fluorescence, 4 h, at 50 µM, active compounds read high

| Structure (SMILES) | inhibition |
| --- | --- |
| Cc1ccc2c(c1)NC(=O)C(CC(=O)NCCCN1CCCCC1)O2 (configuration not stated) | -5.47% (inactive) |
| COc1cc(Cl)c(C)cc1NC(=O)CCCN1C(=O)CCC1=O | -6.87% (inactive) |
| CN1CCN(C(=O)c2ccc(CS(=O)Cc3ccc(Cl)cc3)o2)CC1 (configuration not stated) | -3.59% (inactive) |
| COc1cccc(CNS(=O)(=O)c2ccc(S(=O)(=O)NC3CC3)cc2)c1 | 0.68% (inactive) |
| CCCc1cc(=O)oc2c3c(cc(OCC(=O)N4CCC[C@H]4C(=O)O)c12)OC(C)(C)CC3 | -1.72% (inactive) |
| COc1ccc(CNC(=O)CSc2nnnn2-c2ccc(O)cc2)cc1 | 4.45% (inactive) |
| Cc1ccc(CN2CCC(CNS(=O)(=O)c3ccc(-c4ccc(=O)[nH]n4)s3)CC2)cc1 | -17.1% (inactive) |
| Cc1ccc(Nc2nc(N)nc(CSC(=S)N3CCN(c4ccccc4)CC3)n2)cc1 | 5.34% (inactive) |
| COc1ccccc1NC(=O)Nc1ccc(CC#N)cc1 | -23.3% (inactive) |
| O=c1oc2ccccc2n1Cc1ccccc1F | 0.75% (inactive) |
| O=c1[nH]cc(NCCc2ccccc2)c(=O)[nH]1 | 2.68% (inactive) |
| CC(=O)Nc1ccc(C(=O)N/N=C/c2cc(Br)cc(Br)c2O)cc1 | -13.1% (inactive) |
| O=C(CP(=O)(c1ccccc1)c1ccccc1)N/N=C/c1cc(Br)cc(Br)c1O | -0.96% (inactive) |
| O=C(N/N=C/c1cc([N+](=O)[O-])ccc1O)c1ccncc1 | 12.7% (inactive) |
| O=C(N/N=C/c1cc(Cl)ccc1O)c1ccc(Br)cc1 | -15.2% (inactive) |
| O=C(N/N=C/c1cc(Br)cc(Br)c1O)c1cccc(S(=O)(=O)N2CCOCC2)c1 | 17.9% (inactive) |
| O=C(N/N=C/c1cccnc1)c1cccc(Cl)c1 | 41% (inactive) |
| O=C(CNC(=O)c1ccncc1)N/N=C/c1cc(Br)ccc1O | 14.9% (inactive) |
| COc1c(Br)cc(Br)cc1/C=N/NC(=O)c1ccncc1 | -12.1% (inactive) |
| COc1ccccc1C(=O)Nc1nnc(SCC(=O)Nc2ccc3c(c2)oc2ccccc23)s1 | -0.02% (inactive) |
| COc1cc(/C=C2/NC(=O)NC2=O)ccc1OCC(=O)Nc1ccc(F)cc1 | 1.58% (inactive) |
| C=CCn1c(CSc2ccc(C)cc2)n[nH]c1=S | 2.92% (inactive) |
| Cn1ncc(Cl)c1C(=O)N1CCN(c2ncccn2)CC1 | 10.1% (inactive) |
| Cc1cccc(NC(=O)COC(=O)CCCC2=NS(=O)(=O)c3ccccc3N2)c1 | -3.69% (inactive) |
| C=C(C)CC1N(c2cccc(OC)c2)C(=O)C2C(C(=O)O)C3C=CC21O3 (configuration not stated) | -1.1% (inactive) |

| Structure (SMILES) | inhibition |
| --- | --- |
| CCCCn1c(=O)[nH]c(=O)c2c1nc(-c1cc(Br)ccc1OC)n2C | 1.08% (inactive) |
| O=C(CSC(=S)N1CCCC1)Nc1ncc(Cl)cc1Cl | -5.14% (inactive) |
| CC(O)(CS(=O)(=O)Cc1ccccc1)C(=O)Nc1ccc(C(F)(F)F)cc1 (configuration not stated) | 9.99% (inactive) |
| CCc1ccccc1NC(=O)COc1cccc(-n2cnnn2)c1 | -5.08% (inactive) |
| CC(C)OCCCNC(=O)c1ccc(NC(=O)C2=CSCCO2)cc1 | -8.42% (inactive) |
| COc1ccc(S(=O)(=O)N2CCN(c3ncccn3)CC2)cc1[N+](=O)[O-] | -20.4% (inactive) |
| Cc1ccc(Nc2cc(C)nn2-c2nc(C)cc(C)n2)cc1 | 5.85% (inactive) |
| Cc1cc(C)n(-c2nnc(C)c(=O)[nH]2)n1 | -0.21% (inactive) |
| Cc1cc(Nc2ccccc2)n(-c2nc3ccccc3[nH]2)n1 | -0.39% (inactive) |
| Cc1cc(C)n(-c2nc(O)cc(=O)[nH]2)n1 | -1.88% (inactive) |
| FC(F)(F)c1cccc(Oc2cc(C(F)(F)F)nc(-c3ccccn3)n2)c1 | 1.08% (inactive) |
| CCOc1ccc(N2C(=O)C3ON(c4ccccc4)C(c4cccs4)C3C2=O)cc1 (configuration not stated) | 9.38% (inactive) |
| CCCCC(=O)N1CCN(c2nc3ccc(F)cc3s2)CC1 | -7.63% (inactive) |
| Cc1cc(C)cc(NC2=C(N)C(=O)c3ccccc3C2=O)c1 | -9.49% (inactive) |
| O=C1C(=O)c2ccc(-c3ccccc3)cc2-c2ccccc21 | 1.01% (inactive) |
| Nc1ccc(Br)c2c1C(=O)c1ccccc1C2=O | -1.04% (inactive) |
| Nc1ccc2c(c1)C(=O)C(=O)c1ccccc1-2 | 6.22% (inactive) |
| COc1ccc(/C=C/C(=O)c2ccc(O)cc2)cc1CN1CCOCC1 | -8.66% (inactive) |
| CC(=O)Oc1ccc2c(=O)oc(-c3ccccc3C)nc2c1 | -4.89% (inactive) |
| CN(C)CCOC1c2ccccc2C=Cc2ccccc21 | 10.7% (inactive) |
| O=C1N=C2SCCN2/C1=C\c1ccc(Cl)cc1 | 3.83% (inactive) |
| O=C(NCc1nc(-c2ccccc2)no1)c1cccs1 | -6.48% (inactive) |
| COc1cccc(/C=N/NC(=O)CN2CC(c3ccccc3)CC2=O)c1OC (configuration not stated) | -3.73% (inactive) |
| COc1cccc(/C=N/NC(=O)CN2CC(c3ccccc3)CC2=O)c1O (configuration not stated) | 3.81% (inactive) |
| COc1cc(OC)c(C2=NOC(C(=O)N3CCc4ccccc4C3)C2)cc1Cl (configuration not stated) | -5.06% (inactive) |

| Structure (SMILES) | inhibition |
| --- | --- |
| COC(=O)c1cccc(N(CC(=O)NC2CCCCC2)C(=O)CNC(=O)c2cccs2)c1 | 7.52% (inactive) |
| COc1ccc(CNc2nc3ccccc3n2CCN2CCCCC2)cc1 | -9.45% (inactive) |
| CCN(CC)c1ccc(CNc2nc3ccccc3n2CCN2CCOCC2)cc1 | 6.95% (inactive) |
| COC(=O)N/N=C/c1ccccc1 | 3.82% (inactive) |
| COC(=O)N/N=C/c1ccccc1Cl | 9.79% (inactive) |
| O=C(CSc1ccc2c(c1)OCCO2)NC(=O)Cc1ccccc1 | -0.51% (inactive) |
| Cc1cccc(/C=C/c2onc(C)c2S(=O)(=O)N2CCC(C(=O)N3CCCCCC3)CC2)c1 | -16.2% (inactive) |
| CCOC(=O)c1cc2c(=O)n3ccccc3nc2n(C)c1=NC(=O)c1c(-c2c(F)cccc2Cl)noc1C | -5.85% (inactive) |
| CC1CCCCN1CCCNC(=O)c1ccc(Br)cc1 (configuration not stated) | 8.17% (inactive) |
| CC(C)CNC(=O)COC(=O)c1ccc(Cl)c(S(=O)(=O)N2CCc3ccccc32)c1 | 1.54% (inactive) |
| C[C@H](NCCc1ccc(O)cc1)[C@H](O)c1ccc(O)cc1 | -4.37% (inactive) |
| C[C@@H](NCCc1ccc(O)cc1)[C@@H](O)c1ccc(O)cc1 | -9.6% (inactive) |
| Cc1ccnc(NC(=O)C(C)N2C(=O)c3ccccc3S2(=O)=O)c1 (configuration not stated) | 6.11% (inactive) |
| CCOc1ccccc1NC(=O)NNC(=O)c1ccc2ccccc2c1 | 9% (inactive) |
| COc1cccc(-c2nnc(NC(C)=O)o2)c1 | -10.6% (inactive) |
| O=C(Nc1nnc(-c2ccco2)o1)c1ccc(Cl)s1 | 2.73% (inactive) |
| COCCN(C(=O)COC(=O)C1(C)CC1(Cl)Cl)c1c(N)n(Cc2ccccc2)c(=O)[nH]c1=O (configuration not stated) | -4.07% (inactive) |
| O=C(NC1CCN(C(=S)Nc2ccc(F)cc2)CC1)C1CCCCC1 | 1.22% (inactive) |
| Cc1ccc(CNC(=O)C2CCC(=O)N(Cc3cccc(C(F)(F)F)c3)C2)o1 (configuration not stated) | -2.94% (inactive) |
| O=C(CCN(CCO)Cc1ccccc1)Nc1ccc(Br)cc1 | 20.3% (inactive) |
| CCN(CCC(=O)Nc1cc(OC)cc(OC)c1)Cc1ccccc1 | -6.75% (inactive) |
| Cc1ccc(NC(=O)CNCc2cccs2)cc1Br | 2.2% (inactive) |
| Cc1ccc(NC(=O)CN(C)C2CCCCC2)cc1Cl | 17.3% (inactive) |
| Cc1ccc(NC(=O)CNCc2ccccc2)c(Br)c1 | 19.8% (inactive) |
| CN(CC(=O)Nc1ccc(Cl)c(Cl)c1)C1CCCCC1 | 9.2% (inactive) |

| Structure (SMILES) | inhibition |
| --- | --- |
| N#Cc1cc(NC(=O)c2ccc(F)cc2)c(=O)n2c1[nH]c1ccccc12 | -0.7% (inactive) |
| CCn1cc(CN2CCC(C(=O)Nc3cccc(-c4cccc(OC)c4)c3)CC2)cn1 | -5.91% (inactive) |
| CN1CCN(C(=O)/C(=C\c2ccccc2)c2ccccc2)CC1 | 3.28% (inactive) |
| Cc1cccc(-n2cc(-c3ccccc3)c3c(=O)[nH]cnc32)c1 | -10.3% (inactive) |
| COc1ccc(CCNC(=O)CN(c2cccc([N+](=O)[O-])c2)S(C)(=O)=O)cc1 | -12% (inactive) |
| Cc1ccccc1C(=O)N1CCN(S(=O)(=O)c2ccccc2)CC1 | -4.37% (inactive) |
| O=C(CSc1nnc(SCc2ccccc2Cl)s1)N/N=C/c1ccc(C(=O)O)cc1 | -6.94% (inactive) |
| COC(=O)c1cc(S(=O)(=O)N2CCN(c3ccccc3F)CC2)c[nH]1 | -1.3% (inactive) |
| O=C(O)c1cccc(N2C(=O)CSC2=S)c1 | 65.1% (inactive) |
| O=C1CSC(=S)N1c1cccc(Cl)c1 | -2.26% (inactive) |
| Cc1cc(NC(=O)NN2CCOCC2)nn1-c1c(Cl)cccc1Cl | -1.26% (inactive) |
| Nc1nc(SCC(=O)Nc2ccc([N+](=O)[O-])cc2)[nH]c(=O)c1NC(=O)c1ccc(Br)o1 | -2.49% (inactive) |
| c1cncc(-c2nnc(SCc3cccc4ccccc34)o2)c1 | 8.54% (inactive) |
| Cc1ccc2[nH]c3c(c2c1)CCc1cn[nH]c1-3 | -6.69% (inactive) |
| c1ccc2c3c([nH]c2c1)-c1[nH]ncc1CC3 | -5.34% (inactive) |
| Cc1ccc2c(c1)C1C3CCC(C3)C1S(=O)N2 (configuration not stated) | -0.67% (inactive) |
| COc1cc2ccccc2cc1C(=O)Nc1cccnc1 | -16.1% (inactive) |
| Nc1nnc(Cc2ccc(Cl)cc2Cl)s1 | -0.54% (inactive) |
| Clc1ccc(Cc2ccc(Cl)nn2)c(Cl)c1 | -3.15% (inactive) |
| Nc1nc(-c2ccccn2)nc(N)c1Cc1ccc(Cl)cc1Cl | -4% (inactive) |
| Cc1nc(N)c(Cc2ccccc2F)c(N)n1 | 8.16% (inactive) |
| CCOC(=O)C1(Cc2cccc(OC)c2)CCN(Cc2cnc(SC)nc2)CC1 | -3.1% (inactive) |
